# ChEMBL document CHEMBL1961873, “Compounds: GSK PKIS; Assays: Nanosyn kinase panel” (2012)
# Legend:
# [1] = biological target: Tyrosine-protein kinase SYK (Homo sapiens) (UniProt P43405); settings: at 1 µM
# [2] = biological target: T1, Tyrosine-protein kinase Tec (Homo sapiens) (UniProt P42680); settings: at 0.1 µM
# T1 sequence (whole entry): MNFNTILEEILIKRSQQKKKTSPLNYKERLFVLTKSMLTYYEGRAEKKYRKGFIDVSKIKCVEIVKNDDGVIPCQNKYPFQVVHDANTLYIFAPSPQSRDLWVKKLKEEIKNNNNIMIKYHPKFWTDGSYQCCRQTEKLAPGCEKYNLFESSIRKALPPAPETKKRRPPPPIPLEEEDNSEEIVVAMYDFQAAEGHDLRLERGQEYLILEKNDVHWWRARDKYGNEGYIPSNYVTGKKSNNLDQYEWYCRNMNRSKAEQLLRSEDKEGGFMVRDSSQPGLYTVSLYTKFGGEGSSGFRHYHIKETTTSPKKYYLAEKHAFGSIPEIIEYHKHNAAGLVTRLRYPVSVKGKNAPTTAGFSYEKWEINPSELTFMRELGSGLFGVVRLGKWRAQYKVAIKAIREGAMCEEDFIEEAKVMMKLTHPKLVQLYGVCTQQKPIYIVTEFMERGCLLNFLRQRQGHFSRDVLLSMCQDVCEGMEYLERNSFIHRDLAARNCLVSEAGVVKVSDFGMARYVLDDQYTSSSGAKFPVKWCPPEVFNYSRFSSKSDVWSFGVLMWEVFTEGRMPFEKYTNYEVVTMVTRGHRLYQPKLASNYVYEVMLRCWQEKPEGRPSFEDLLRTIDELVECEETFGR
# [3] = biological target: T1, Tyrosine-protein kinase Tec (Homo sapiens); settings: at 1 µM
# [4] = biological target: Angiopoietin-1 receptor (Homo sapiens) (UniProt Q02763); settings: at 0.1 µM
# Sequence of Angiopoietin-1 receptor (Homo sapiens) (Q02763 whole entry): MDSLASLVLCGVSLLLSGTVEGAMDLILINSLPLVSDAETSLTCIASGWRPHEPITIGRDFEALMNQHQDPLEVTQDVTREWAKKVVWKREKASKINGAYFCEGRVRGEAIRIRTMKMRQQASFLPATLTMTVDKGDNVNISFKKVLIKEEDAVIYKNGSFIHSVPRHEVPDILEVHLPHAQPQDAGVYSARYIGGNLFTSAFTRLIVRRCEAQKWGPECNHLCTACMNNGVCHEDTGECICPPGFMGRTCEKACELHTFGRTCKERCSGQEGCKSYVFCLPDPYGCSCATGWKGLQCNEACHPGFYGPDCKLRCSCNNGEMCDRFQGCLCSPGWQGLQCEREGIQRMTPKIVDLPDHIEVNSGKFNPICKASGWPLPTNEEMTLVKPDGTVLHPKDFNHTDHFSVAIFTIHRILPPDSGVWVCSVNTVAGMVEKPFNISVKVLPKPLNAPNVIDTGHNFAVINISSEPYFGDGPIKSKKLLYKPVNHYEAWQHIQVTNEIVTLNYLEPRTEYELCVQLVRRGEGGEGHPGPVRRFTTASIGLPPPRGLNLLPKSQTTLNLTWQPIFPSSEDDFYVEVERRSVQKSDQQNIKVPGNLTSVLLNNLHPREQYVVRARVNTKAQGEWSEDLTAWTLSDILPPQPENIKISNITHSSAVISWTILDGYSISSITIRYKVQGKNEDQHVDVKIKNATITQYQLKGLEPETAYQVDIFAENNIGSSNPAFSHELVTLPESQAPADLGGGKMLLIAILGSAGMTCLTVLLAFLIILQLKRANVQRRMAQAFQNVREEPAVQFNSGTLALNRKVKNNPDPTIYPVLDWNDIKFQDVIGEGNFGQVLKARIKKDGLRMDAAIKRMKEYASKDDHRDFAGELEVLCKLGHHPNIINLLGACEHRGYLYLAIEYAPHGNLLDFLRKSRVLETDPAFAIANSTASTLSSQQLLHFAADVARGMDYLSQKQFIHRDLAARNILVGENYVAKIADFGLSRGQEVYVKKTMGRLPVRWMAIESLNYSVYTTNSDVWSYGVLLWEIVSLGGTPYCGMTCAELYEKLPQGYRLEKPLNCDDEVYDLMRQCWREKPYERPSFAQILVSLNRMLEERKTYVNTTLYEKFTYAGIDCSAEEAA
# [5] = biological target: Angiopoietin-1 receptor (Homo sapiens) (UniProt Q02763); settings: at 1 µM
# [6] = biological target: T2, Non-receptor tyrosine-protein kinase TNK1 (Homo sapiens) (UniProt Q13470); settings: at 0.1 µM
# T2 sequence (whole entry): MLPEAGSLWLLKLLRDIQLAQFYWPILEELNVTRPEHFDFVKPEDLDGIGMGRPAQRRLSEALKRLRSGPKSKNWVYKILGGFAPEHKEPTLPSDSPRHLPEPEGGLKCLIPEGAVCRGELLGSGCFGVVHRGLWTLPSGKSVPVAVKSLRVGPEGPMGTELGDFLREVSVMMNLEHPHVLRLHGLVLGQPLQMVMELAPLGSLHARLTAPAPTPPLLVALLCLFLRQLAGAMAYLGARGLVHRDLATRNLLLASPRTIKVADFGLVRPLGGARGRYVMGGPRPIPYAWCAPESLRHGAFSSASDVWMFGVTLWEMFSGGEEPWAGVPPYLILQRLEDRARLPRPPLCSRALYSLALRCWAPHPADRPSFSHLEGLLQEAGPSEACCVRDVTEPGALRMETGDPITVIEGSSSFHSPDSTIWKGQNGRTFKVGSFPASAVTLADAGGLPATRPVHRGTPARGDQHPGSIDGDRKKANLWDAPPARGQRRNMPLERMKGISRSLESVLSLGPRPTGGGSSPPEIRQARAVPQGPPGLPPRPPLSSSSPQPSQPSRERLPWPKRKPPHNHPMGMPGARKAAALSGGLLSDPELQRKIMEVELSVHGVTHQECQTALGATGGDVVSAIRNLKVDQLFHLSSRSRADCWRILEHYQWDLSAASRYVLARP
# [7] = biological target: T2, Non-receptor tyrosine-protein kinase TNK1 (Homo sapiens); settings: at 1 µM
# [8] = biological target: Activated CDC42 kinase 1 (Homo sapiens) (UniProt Q07912); settings: at 0.1 µM
# Sequence of Activated CDC42 kinase 1 (Homo sapiens) (Q07912 whole entry, looked up): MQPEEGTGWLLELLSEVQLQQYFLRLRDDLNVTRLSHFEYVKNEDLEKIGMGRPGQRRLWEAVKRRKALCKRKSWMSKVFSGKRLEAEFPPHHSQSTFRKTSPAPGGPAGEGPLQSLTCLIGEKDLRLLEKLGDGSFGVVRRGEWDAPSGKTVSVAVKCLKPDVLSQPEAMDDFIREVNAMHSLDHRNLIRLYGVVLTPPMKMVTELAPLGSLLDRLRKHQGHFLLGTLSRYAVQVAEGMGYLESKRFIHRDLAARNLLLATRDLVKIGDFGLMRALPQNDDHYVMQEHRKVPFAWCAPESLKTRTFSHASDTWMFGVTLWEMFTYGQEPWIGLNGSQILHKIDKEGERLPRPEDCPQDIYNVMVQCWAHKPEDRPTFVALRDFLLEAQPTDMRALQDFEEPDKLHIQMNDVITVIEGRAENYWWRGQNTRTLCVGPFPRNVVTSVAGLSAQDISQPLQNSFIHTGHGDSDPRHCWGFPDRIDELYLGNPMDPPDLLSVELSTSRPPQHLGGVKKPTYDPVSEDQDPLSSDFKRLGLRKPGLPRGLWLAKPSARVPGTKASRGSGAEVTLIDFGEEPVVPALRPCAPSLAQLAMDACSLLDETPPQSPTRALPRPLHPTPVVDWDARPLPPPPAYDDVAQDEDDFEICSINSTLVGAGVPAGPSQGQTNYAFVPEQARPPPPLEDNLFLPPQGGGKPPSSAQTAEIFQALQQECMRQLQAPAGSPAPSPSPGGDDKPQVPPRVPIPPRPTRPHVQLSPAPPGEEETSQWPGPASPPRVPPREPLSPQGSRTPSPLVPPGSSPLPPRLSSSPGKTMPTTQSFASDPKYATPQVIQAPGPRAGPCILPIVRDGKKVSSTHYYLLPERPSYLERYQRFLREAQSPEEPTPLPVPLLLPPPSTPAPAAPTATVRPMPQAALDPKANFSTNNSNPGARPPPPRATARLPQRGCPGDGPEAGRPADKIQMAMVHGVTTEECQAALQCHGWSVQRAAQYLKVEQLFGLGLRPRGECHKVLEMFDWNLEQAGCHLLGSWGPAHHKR
# [9] = biological target: Activated CDC42 kinase 1 (Homo sapiens) (UniProt Q07912); settings: at 1 µM
# [10] = biological target: High affinity nerve growth factor receptor (Homo sapiens) (UniProt P04629); settings: at 0.1 µM
# Sequence of High affinity nerve growth factor receptor (Homo sapiens) (P04629 33-796 limits assumed): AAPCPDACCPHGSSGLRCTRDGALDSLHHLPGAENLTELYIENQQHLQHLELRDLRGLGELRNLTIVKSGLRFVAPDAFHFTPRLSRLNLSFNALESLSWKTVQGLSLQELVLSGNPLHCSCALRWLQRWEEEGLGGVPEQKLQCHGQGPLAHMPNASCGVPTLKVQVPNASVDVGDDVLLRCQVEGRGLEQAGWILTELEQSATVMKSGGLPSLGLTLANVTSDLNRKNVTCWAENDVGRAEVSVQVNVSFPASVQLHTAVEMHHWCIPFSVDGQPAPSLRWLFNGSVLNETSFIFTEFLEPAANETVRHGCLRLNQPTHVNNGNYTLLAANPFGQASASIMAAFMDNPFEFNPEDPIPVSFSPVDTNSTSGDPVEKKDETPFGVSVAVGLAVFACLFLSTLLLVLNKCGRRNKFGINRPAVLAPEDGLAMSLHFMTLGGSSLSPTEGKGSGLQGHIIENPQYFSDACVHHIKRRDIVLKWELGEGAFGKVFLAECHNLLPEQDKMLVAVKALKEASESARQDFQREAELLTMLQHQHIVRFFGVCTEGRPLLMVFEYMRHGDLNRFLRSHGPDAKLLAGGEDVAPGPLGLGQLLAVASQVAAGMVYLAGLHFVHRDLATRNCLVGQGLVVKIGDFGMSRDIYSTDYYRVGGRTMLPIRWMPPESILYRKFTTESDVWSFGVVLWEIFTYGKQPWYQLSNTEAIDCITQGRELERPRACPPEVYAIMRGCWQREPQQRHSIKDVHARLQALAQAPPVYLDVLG
# [11] = biological target: High affinity nerve growth factor receptor (Homo sapiens) (UniProt P04629); settings: at 1 µM
# [12] = biological target: BDNF/NT-3 growth factors receptor (Homo sapiens) (UniProt Q16620); settings: at 0.1 µM
# Sequence of BDNF/NT-3 growth factors receptor (Homo sapiens) (Q16620 32-822 limits assumed): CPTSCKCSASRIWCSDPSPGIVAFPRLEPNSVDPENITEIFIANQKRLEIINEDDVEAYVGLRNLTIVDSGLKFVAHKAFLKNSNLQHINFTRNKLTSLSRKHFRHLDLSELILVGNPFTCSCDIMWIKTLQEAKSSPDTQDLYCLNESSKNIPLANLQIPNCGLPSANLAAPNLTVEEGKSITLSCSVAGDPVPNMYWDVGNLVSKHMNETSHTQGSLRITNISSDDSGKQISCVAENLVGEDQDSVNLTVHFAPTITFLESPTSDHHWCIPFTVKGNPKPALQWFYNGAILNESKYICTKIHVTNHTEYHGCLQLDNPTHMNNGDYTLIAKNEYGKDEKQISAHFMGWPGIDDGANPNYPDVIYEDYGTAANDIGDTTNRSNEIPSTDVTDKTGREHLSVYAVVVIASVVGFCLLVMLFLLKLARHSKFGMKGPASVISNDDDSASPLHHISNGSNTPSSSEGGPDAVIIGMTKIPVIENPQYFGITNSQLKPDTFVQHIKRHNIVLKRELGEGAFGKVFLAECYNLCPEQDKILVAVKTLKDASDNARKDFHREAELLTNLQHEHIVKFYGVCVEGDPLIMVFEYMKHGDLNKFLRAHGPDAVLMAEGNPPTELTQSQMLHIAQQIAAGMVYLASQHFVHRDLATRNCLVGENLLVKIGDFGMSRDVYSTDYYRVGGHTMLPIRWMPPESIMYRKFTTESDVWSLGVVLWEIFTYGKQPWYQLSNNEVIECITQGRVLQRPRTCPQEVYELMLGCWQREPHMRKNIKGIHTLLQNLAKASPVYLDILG
# [13] = biological target: BDNF/NT-3 growth factors receptor (Homo sapiens) (UniProt Q16620); settings: at 1 µM
# [14] = biological target: NT-3 growth factor receptor (Homo sapiens) (UniProt Q16288); settings: at 0.1 µM
# Sequence of NT-3 growth factor receptor (Homo sapiens) (Q16288 32-839 limits assumed): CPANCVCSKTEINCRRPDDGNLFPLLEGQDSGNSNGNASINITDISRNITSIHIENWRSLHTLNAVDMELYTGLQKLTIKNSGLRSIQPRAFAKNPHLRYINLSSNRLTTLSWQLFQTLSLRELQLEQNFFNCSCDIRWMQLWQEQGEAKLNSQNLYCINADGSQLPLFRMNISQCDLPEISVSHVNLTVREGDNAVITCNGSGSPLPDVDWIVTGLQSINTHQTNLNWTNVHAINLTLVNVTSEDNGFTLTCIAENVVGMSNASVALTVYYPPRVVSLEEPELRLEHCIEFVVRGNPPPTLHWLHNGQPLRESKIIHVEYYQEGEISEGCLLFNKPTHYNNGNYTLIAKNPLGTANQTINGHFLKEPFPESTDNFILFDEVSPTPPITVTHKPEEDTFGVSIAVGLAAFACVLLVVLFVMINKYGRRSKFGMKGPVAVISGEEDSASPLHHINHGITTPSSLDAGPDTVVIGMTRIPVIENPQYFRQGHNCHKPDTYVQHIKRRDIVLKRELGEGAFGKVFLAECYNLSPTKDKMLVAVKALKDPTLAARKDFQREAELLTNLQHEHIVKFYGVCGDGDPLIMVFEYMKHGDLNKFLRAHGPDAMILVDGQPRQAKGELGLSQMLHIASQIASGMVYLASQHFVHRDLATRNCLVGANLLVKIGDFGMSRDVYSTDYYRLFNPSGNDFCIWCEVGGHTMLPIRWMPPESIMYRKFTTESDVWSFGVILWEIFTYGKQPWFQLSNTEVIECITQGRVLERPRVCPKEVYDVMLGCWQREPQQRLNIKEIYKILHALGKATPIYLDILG
# [15] = biological target: NT-3 growth factor receptor (Homo sapiens) (UniProt Q16288); settings: at 1 µM
# [16] = biological target: T3, Tyrosine-protein kinase TXK (Homo sapiens) (UniProt P42681); settings: at 0.1 µM
# T3 sequence (whole entry): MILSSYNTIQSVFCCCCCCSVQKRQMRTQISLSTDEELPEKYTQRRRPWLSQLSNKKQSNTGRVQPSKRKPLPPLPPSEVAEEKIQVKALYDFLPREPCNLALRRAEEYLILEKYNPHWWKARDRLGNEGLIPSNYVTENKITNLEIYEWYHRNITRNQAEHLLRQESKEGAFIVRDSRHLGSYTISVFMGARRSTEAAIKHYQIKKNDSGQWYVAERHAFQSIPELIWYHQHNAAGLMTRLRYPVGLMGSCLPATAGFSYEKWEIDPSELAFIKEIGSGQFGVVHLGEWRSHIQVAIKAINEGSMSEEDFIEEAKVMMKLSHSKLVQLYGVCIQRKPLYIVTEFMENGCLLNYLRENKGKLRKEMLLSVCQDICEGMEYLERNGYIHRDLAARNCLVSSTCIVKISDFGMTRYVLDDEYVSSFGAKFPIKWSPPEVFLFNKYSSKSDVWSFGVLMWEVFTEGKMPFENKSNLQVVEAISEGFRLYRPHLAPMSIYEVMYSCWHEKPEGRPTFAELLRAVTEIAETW
# [17] = biological target: T3, Tyrosine-protein kinase TXK (Homo sapiens); settings: at 1 µM
# [18] = biological target: Non-receptor tyrosine-protein kinase TYK2 (Homo sapiens) (UniProt P29597); settings: at 0.1 µM;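 note: each value is a mean of the inhibition readings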
# [19] = biological target: T4, Dual specificity protein kinase TTK (Homo sapiens) (UniProt P33981); settings: at 1 µM;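 note: reported figures are mean TTK inhibition at 1 µM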
# T4 sequence (whole entry): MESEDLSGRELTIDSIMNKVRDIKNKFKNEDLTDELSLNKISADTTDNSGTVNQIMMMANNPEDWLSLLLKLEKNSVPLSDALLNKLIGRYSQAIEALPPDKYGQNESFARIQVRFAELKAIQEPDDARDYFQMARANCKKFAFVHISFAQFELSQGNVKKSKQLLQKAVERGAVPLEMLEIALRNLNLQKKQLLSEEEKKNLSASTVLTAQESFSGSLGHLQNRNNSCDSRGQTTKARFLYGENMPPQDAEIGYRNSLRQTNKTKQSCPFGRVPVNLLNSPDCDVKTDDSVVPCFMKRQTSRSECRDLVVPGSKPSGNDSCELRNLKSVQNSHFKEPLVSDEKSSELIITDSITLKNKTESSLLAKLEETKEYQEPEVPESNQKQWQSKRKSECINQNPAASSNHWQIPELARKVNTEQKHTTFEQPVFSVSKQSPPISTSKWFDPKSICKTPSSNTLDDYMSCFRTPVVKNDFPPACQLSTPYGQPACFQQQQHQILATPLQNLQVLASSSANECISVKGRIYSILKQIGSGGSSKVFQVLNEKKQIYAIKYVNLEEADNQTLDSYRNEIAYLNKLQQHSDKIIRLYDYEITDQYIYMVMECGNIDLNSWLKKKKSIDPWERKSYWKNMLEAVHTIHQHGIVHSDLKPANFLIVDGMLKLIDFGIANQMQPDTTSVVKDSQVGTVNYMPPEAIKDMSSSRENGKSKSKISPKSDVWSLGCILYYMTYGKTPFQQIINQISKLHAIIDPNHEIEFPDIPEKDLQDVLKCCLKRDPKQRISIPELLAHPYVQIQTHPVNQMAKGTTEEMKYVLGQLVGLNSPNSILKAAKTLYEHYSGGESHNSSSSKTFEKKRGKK
# [20] = biological target: T5, Aurora kinase A (Homo sapiens) (UniProt O14965); settings: at 0.1 µM;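 note: each reported value is a mean percent inhibition of Aurora-A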
# T5 sequence (whole entry): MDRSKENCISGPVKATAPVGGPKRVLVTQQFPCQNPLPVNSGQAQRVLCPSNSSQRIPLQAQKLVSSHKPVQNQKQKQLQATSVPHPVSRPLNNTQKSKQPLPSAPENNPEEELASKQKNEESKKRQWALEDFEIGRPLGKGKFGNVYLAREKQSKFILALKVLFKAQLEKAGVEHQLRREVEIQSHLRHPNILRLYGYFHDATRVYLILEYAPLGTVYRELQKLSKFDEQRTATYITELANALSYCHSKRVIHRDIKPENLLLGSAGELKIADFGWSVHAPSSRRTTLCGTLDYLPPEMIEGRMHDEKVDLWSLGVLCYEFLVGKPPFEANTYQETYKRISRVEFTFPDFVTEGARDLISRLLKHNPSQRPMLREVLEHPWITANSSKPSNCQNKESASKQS
smiles,measurement,setting,value
CCN1CCC(C(=O)Nc2n[nH]c3nnc(-c4cccc(F)c4F)cc23)CC1,inhibition,[1],0.2%
same,inhibition,[2],-1.63%
same,inhibition,[3],0.37%
same,inhibition,[4],1.84%
same,inhibition,[5],2.91%
same,inhibition,[6],1.54%
same,inhibition,[7],0.05%
same,inhibition,[8],-0.13%
same,inhibition,[9],0.07%
same,inhibition,[10],1.95%
same,inhibition,[11],4.28%
same,inhibition,[12],0.46%
same,inhibition,[13],1.47%
same,inhibition,[14],2.09%
same,inhibition,[15],0.96%
same,inhibition,[16],-0.15%
same,inhibition,[17],1.19%
same,inhibition,[18],3.04%
same,inhibition,[19],2.28%
same,inhibition,[20],2.41%
COc1cccc(Nc2nccc(-c3cnn4ncccc34)n2)c1,inhibition,[1],34.2%
same,inhibition,[2],4.27%
same,inhibition,[3],25.1%
same,inhibition,[4],5.94%
same,inhibition,[5],21.3%
same,inhibition,[6],15.3%
same,inhibition,[7],65.9%
same,inhibition,[8],1.79%
same,inhibition,[9],21.7%
same,inhibition,[10],4.75%
same,inhibition,[11],17.4%
same,inhibition,[12],6.68%
same,inhibition,[13],34.1%
same,inhibition,[14],7.22%
same,inhibition,[15],37.6%
same,inhibition,[16],2.32%
same,inhibition,[17],15.5%
same,inhibition,[18],-4.06%
same,inhibition,[19],22.8%
same,inhibition,[20],11.9%
Cn1c(-c2nonc2N)nc2cnccc21,inhibition,[1],0.59%
same,inhibition,[2],4.08%
same,inhibition,[3],3.99%
same,inhibition,[4],1.46%
same,inhibition,[5],2.07%
same,inhibition,[6],1.08%
same,inhibition,[7],0.76%
same,inhibition,[8],0.75%
same,inhibition,[9],0.19%
same,inhibition,[10],1.03%
same,inhibition,[11],0.76%
same,inhibition,[12],1.23%
same,inhibition,[13],0.53%
same,inhibition,[14],2%
same,inhibition,[15],1.22%
same,inhibition,[16],4.05%
same,inhibition,[17],4.22%
same,inhibition,[18],-2.09%
same,inhibition,[19],8.28%
same,inhibition,[20],1.22%
CS(=O)(=O)Nc1ccc(-c2cc(-c3ccccc3)cc(C(N)=O)c2N)cc1,inhibition,[1],0.38%
same,inhibition,[2],0.8%
same,inhibition,[3],1.3%
same,inhibition,[4],0.34%
same,inhibition,[5],0.58%
same,inhibition,[6],1.13%
same,inhibition,[7],5.5%
same,inhibition,[8],-0.09%
same,inhibition,[9],-0.33%
same,inhibition,[10],3.2%
same,inhibition,[11],3.74%
same,inhibition,[12],1.96%
same,inhibition,[13],2.61%
same,inhibition,[14],1.09%
same,inhibition,[15],0.08%
same,inhibition,[16],0.48%
same,inhibition,[17],2.13%
same,inhibition,[18],-1.8%
same,inhibition,[19],3.01%
same,inhibition,[20],1.29%
